± gives the standard deviation of the averaged measurements. Over roughly 25,000 sequences, “ln(normalized median fluorescence intensity)” has its median near 10; the highest 2% begin near 12. The list comes from a sample in which the highest values are over-represented; it also holds similar and randomly drawn sequences.
These sequences were tested on PfAP2-G AP2 domain (GST-tagged) (assay: gcPBM binding intensity (ln(normalized median fluorescence intensity)); higher = stronger DNA binding).
Procedure, shortened: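 GST-tagged P. falciparum DNA-binding domains produced in E. coli were incubated for 1 h on an Agilent 4 × 180k array of primer-extended double-stranded 36-bp intergenic genomic probes with negative controls. Binding intensity is the highest Masliner-normalised natural-log median intensity across replicate spots of either probe orientation, with bound protein detected by Alexa488 anti-GST antibody at 488 nm.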
For “ATTTTTTAAATGAGGCGTACACAAAAATATAATTAC [XGTACX_site7087]”, the “gcPBM binding intensity (ln)” value was 11.7 ± 1.1.
For “GATATATGTATAATAACGCACACTACAAAAATAAAA [CACACA_site2100]”, the “gcPBM binding intensity (ln)” value was 10.3 ± 0.33.
With “TAAATTAAGAATTTTACACACATTAAATAAAAAAAA [CACACA_site3638]” the “gcPBM binding intensity (ln)” value was 9.805 ± 0.078.
In the case of “AGAAAAAAAAAAAAATGTACAGACTTTTTCTTATAA [XGTACX_site6481]”, the “gcPBM binding intensity (ln)” value is reported as 11 ± 0.55.
“CTTTATATATAGTGTACACATTAAACAAATCTCAAT [CACACA_site5845]” was tested, and the “gcPBM binding intensity (ln)” value was 11.6 ± 1.
With “TATATTTTTTTTGTGCGTACATACCATTTTAATAAT [XGTACX_site2751]” the “gcPBM binding intensity (ln)” value was 11.7 ± 0.8.
In the case of “AAATTAAAATATAATACACACATAAAAAAAAAAAAA [CACACA_site4183]”, the “gcPBM binding intensity (ln)” value is reported as 9.82 ± 0.38.
In the case of “AAAAAAAAAAAAAACACACAGAAATATATATATATT [CACACA_site832]”, the “gcPBM binding intensity (ln)” value is reported as 9.82 ± 0.33.
“GTATATTTCTTTAAATGTACACATTTTTTTAAAGAG [XGTACX_site1225]” was tested, and the “gcPBM binding intensity (ln)” value was 11.4 ± 0.98.
“TCATAGTATAAACACACACACACACCCATATATATA [CACACA_site8512]” was tested, and the “gcPBM binding intensity (ln)” value was 10.2 ± 0.3.
“GATATAAGGGTATGAAGTACATAAATATTTTATGCT [XGTACX_site1886]” was tested, and the “gcPBM binding intensity (ln)” value was 11.3 ± 0.88.
“TCTTGAAAAAGAATCAATCGGTCGACAAAAAAAAAA [CACACA_negctrl_site1099]” was tested, and the “gcPBM binding intensity (ln)” value was 10.4 ± 0.24.
For “TTATTTTTTTTTTTTTGTACACAATTTGACACATTA [XGTACX_site7983]”, the “gcPBM binding intensity (ln)” value was 11.5 ± 0.91.
In the case of “ATAACAAATATGATAGCATGCTACATATTACAACTT [TGCATGCA_site524]”, the “gcPBM binding intensity (ln)” value is reported as 9.71 ± 0.16.
For “ATACATATATAAATACGTACATATATAATTATATAT [XGTACX_site8178]”, the “gcPBM binding intensity (ln)” value was 11.6 ± 0.93.
With “CATGTGCATATTAAATGTACATATATACATATATAC [XGTACX_site857]” the “gcPBM binding intensity (ln)” value was 10.9 ± 0.58.
With “TATATAAATAAATGTGTACACACATTAAAATCAAAC [CACACA_site8733]” the “gcPBM binding intensity (ln)” value was 11.6 ± 1.1.
In the case of “AATTGTACGTAGGGGTATAAAAGCTTAAAAATGGGG [CACACA_negctrl_site1392]”, the “gcPBM binding intensity (ln)” value is reported as 11.6 ± 0.91.
With “GATTTATACAAATATGTACACACTAATTATATATTA [CACACA_site8045]” the “gcPBM binding intensity (ln)” value was 11.5 ± 0.87.
In the case of “GCATAAGAAATAAATAGTACACACATAGACACACAC [XGTACX_site3095]”, the “gcPBM binding intensity (ln)” value is reported as 11.6 ± 0.85.
With “AAAAAAAAATGTCATGGTACACAATTTTTTCTTTTT [XGTACX_site4505]” the “gcPBM binding intensity (ln)” value was 11 ± 0.56.
In the case of “ACGTATCAATTTATTGGTACACATAAATATATATAT [XGTACX_site5556]”, the “gcPBM binding intensity (ln)” value is reported as 11.3 ± 0.92.
In the case of “ATATAAATGAATATATGTACATATATATATATATAT [XGTACX_site6361]”, the “gcPBM binding intensity (ln)” value is reported as 11.2 ± 0.52.
In the case of “AATTTAATATAATGCACACATAAAAAAAAAATCAAA [CACACA_site1]”, the “gcPBM binding intensity (ln)” value is reported as 10.1 ± 0.18.
In the case of “AATGTACAAATACGTACACACATATATATATATATA [CACACA_site1542]”, the “gcPBM binding intensity (ln)” value is reported as 11.6 ± 0.93.
For “AAATAAGAAAAAGCGCGTACACATAACATTTTTATA [XGTACX_site8807]”, the “gcPBM binding intensity (ln)” value was 11.7 ± 0.93.
For “ATGTATATATATATATGTACTAATTAGTAGTTTACG [XGTACX_site6272]”, the “gcPBM binding intensity (ln)” value was 11.1 ± 0.71.
For “ATTATATATACATATACACACATACGTACATACATA [CACACA_site9194]”, the “gcPBM binding intensity (ln)” value was 11.5 ± 0.93.
With “ATAAATAAATTTATACGTACACATAATATATATATA [XGTACX_site4634]” the “gcPBM binding intensity (ln)” value was 11.6 ± 0.89.
With “TTAACATAAATTGTGTCATTTTTTTTTTTTTTTTTA [CACACA_negctrl_site1221]” the “gcPBM binding intensity (ln)” value was 9.725 ± 0.021.
In the case of “ATATATATATATATATGTACACATATATTTCTTTTC [XGTACX_site3443]”, the “gcPBM binding intensity (ln)” value is reported as 11.4 ± 0.91.
“AGATAAGATATATACACACACATAAATACGTACAAA [CACACA_site6639]” was tested, and the “gcPBM binding intensity (ln)” value was 11.6 ± 0.78.
For “TACCTACACTTTTGGAGTACAATTAAAAAAAAAAAA [XGTACX_site1403]”, the “gcPBM binding intensity (ln)” value was 11.5 ± 1.1.
In the case of “TATACAATATAAAATACACACGCACCCAAAAAAAAA [CACACA_site9174]”, the “gcPBM binding intensity (ln)” value is reported as 10.6 ± 0.4.
In the case of “AAAAAAAAAACAAATACACACGCACCCAAAAAAAAA [CACACA_site8166]”, the “gcPBM binding intensity (ln)” value is reported as 10.5 ± 0.26.
“ATAATAATATTGTGTACACAATAATTTGTCAAATCA [CACACA_site6019]” was tested, and the “gcPBM binding intensity (ln)” value was 11.7 ± 0.86.
For “AAAAAAAAAAAAAAAAGTACAAGCATTGCGTTTTAA [XGTACX_site6075]”, the “gcPBM binding intensity (ln)” value was 11.5 ± 0.83.
“AAATATATATATTTACGTACATATATACAAATAGAG [XGTACX_site6067]” was tested, and the “gcPBM binding intensity (ln)” value was 11.4 ± 0.81.
With “AAATATATATAAGCGTGTACACATTCTGAGTGTTGT [XGTACX_site1088]” the “gcPBM binding intensity (ln)” value was 11.7 ± 1.1.
“ATAAATACATTAAAATGTACATAAAAATATTACTGG [XGTACX_site1484]” was tested, and the “gcPBM binding intensity (ln)” value was 11.2 ± 0.67.
In the case of “TTTGTTTTATGTGGTTGTACACAAATACAATTTAAA [XGTACX_site5156]”, the “gcPBM binding intensity (ln)” value is reported as 11.6 ± 1.1.
In the case of “TTTTTATTTTTGTAGTGTACTTTATTTTTTTTGTTT [XGTACX_site8887]”, the “gcPBM binding intensity (ln)” value is reported as 11.6 ± 0.91.
With “TAGCGCATAAAAAAAAAAAAATATATACTAATAAAT [GTGCAC_negctrl_site276]” the “gcPBM binding intensity (ln)” value was 9.57 ± 0.071.
With “TGACTTTGTTGAATTTGTCCTCTTAACTCATAATAT [GTGCAC_negctrl_site217]” the “gcPBM binding intensity (ln)” value was 10.6 ± 0.48.
In the case of “ATAATGACTAAATTTAAACACACAAGGGGAGTTTAC [CACACA_site8209]”, the “gcPBM binding intensity (ln)” value is reported as 9.725 ± 0.007.
“CGAATATATTCTAGACGTACTATATAATATATATAT [XGTACX_site4953]” was tested, and the “gcPBM binding intensity (ln)” value was 11.1 ± 0.69.
“TATATATATATAATGTGTACACAAATATATATTATA [XGTACX_site8786]” was tested, and the “gcPBM binding intensity (ln)” value was 11.7 ± 1.1.
“TTCTTTTTAAATATACTAATTATGTATAAAACAGAA [GTGCAC_negctrl_site131]” was tested, and the “gcPBM binding intensity (ln)” value was 9.94 ± 0.23.
“AAACAAAATGGTAACACACACATATATAAATATGTA [CACACA_site6994]” was tested, and the “gcPBM binding intensity (ln)” value was 10.2 ± 0.35.
“TTTCTCCCATTTTTTAGTACACAAAATATATATGTA [XGTACX_site7218]” was tested, and the “gcPBM binding intensity (ln)” value was 11.7 ± 1.1.
With “ATAAAATAAATATAACCACACACGAAAGAGAGAGAA [CACACA_site9075]” the “gcPBM binding intensity (ln)” value was 10.09 ± 0.057.
“TGTGTAGCTAGGGGGTTGCTAATTTTTGTTTTGACC [CACACA_negctrl_site634]” was tested, and the “gcPBM binding intensity (ln)” value was 10.9 ± 0.57.
In the case of “AATTATTTTATGAAAAGTACACATTGTTTTAATTCT [XGTACX_site4506]”, the “gcPBM binding intensity (ln)” value is reported as 11.4 ± 0.98.
For “AAAATTTTTTACTTTACACACATTTTGTATATTTTG [CACACA_site1730]”, the “gcPBM binding intensity (ln)” value was 9.98 ± 0.23.
